Rows were chosen to be rich in hits. Some 7.9% of all compounds tested hit in one or more screens of this group.
Lassa entry inh: qHTS for Inhibitors of binding or entry into cells for Lassa Virus | Lassa virus pseudotype entry inhibition, cell reporter | Potency, µM (top dose mostly 37.9 µM), without a hit: at the highest dose activity change, negative = inhibition, actives largely listed as inhibitors | 300,000 compounds, 1.2% hits; calls by dose curve; tested in HEK293 cells; also: potency is read from the fitted curve at half-maximal effect; nearly all actives have a fitted effect of over 50% in size
MARV entry inh: qHTS for inhibitors of binding or entry into cells for Marburg Virus. Marburg virus pseudotyped entry inhibition, cell reporter. Potency, µM (doses to about 37.8 µM), for inactives: top-dose activity change, negative = inhibition, hits mostly inhibitors. 300,000 compounds, 1.8% hits. AID 540276, 2011; calls by dose curve; tested in HEK293 cells; also: potency is read from the fitted curve at half-maximal effect
FMDV antiviral: High Throughput Screening for Foot and Mouth Disease Virus Antivirals; FMDV antiviral cell-based qHTS; Potency, µM (series often up to 57.9 µM), for the others: top-dose activity change, negative = inhibition, usual class: inhibitors; 410,000 compounds, 1.2% hits; AID 1159524, 2015; calls by dose curve; tested in HEK293T cells; also: read-out not given here; potency is read from the fitted curve at half-maximal effect; nearly all actives have a fitted effect of over 45% in size
HCV inh: qHTS Assay for Inhibitors of Hepatitis C Virus (HCV). Huh7.5.1 HCVcc-Cre infection, luciferase reporter, 44 h. Potency, µM (series often up to 41.8 µM), inactives show top-dose activity change, negative = inhibition, most hits filed as inhibitors. 340,000 compounds, 3.4% hits. AID 651820, 2012; active = well fitted inhibition curve with a large enough effect; inconclusive = small, poorly fitted or top-dose-only effect, or another doubt; inactive = no such curve, though single readings can be large or run the other way; also: potency is read from the fitted curve at half-maximal effect
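Reporter virus HCVcc-Cre (~0.5 moi) infects cells exposed to compound; seeding density 1,000 cells/well with 4 h settling beforehand. Luminescence, 15 sec read, taken 44 h post-infection following a 15 min RT substrate incubation.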
HCMV antiviral: qHTS Assay for inhibitors of the human cytomegalovirus (HCMV). HFF cells, HCMV-luciferase reporter, 72 h; stronger effect = lower value. activity change, negative = inhibition, % at 57.5 µM. 410,000 compounds, 4.5% hits. AID 1259415, 2018; in the data active = activity change below about -60%; inconclusive = no clear call, values can overlap the other calls; inactive = above about -39%
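Human foreskin fibroblasts infected with luciferase-reporter HCMV at MOI 1 PFU/cell, compounds at two doses. Luciferase measured 72 h post infection; normalized to buffer-only basal and Salinomycin (10uM) controls.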
An asterisk follows results filed as active; ? = inconclusive; · = not tested or not shown; [ ] = remark or other dose. % is scaled to controls: 0 for no effect and ±100 for the full control effect.

SMILES | Lassa entry inh | MARV entry inh | FMDV antiviral | HCV inh | HCMV antiviral
CCC(C)[C@H]1CNC(=S)N1CCc1cccc2ccccc12 (stereo partly drawn) | · | · | -2% | ? | 21
Cc1cc(C)c(NC(=O)C2CC(=O)N(C3CCCC3)C2)c(C)c1 (stereo not drawn) | · | · | -2% | -7% | -72*
C=CCN(C(=O)CSc1nc2c(sc3ccccc32)c(=O)n1CCN(CC)CC)c1ccccc1 | ? | ? | ? | -50% | -67*
COc1ccc(N2CCN(c3nc4c(c(=O)n(C)c(=O)n4C)n3Cc3ccccc3)CC2)cc1 | 8.9µM* | 10µM* | -28% | 11µM* | 4
S=C(NC1CC1)N1CCN(c2ccc(Cl)cc2)CC1 | -1% | -2% | -27% | -3% | -4
COc1cc(-c2nnc(-c3cc(OC)c(OC)c(OC)c3)o2)cc(OC)c1OC | -13% | 0% | ? | ? | 67
NC(N)=N/N=C/c1ccc2cccc(OCc3ccccc3)c2n1 | ? | ? | ? | 13µM* | -39
NS(=O)(=O)c1ccc(N=Nc2c(-c3ccccc3)[nH]n(-c3nc(-c4ccccc4)cs3)c2=O)cc1 | ? | 22µM* | -20% | 6.3µM* | -37
Cc1cc(C)c(-c2n[nH]c3c2C(c2ccccc2F)N(Cc2ccco2)C3=O)c(O)c1 (stereo not drawn) | ? | ? | -8% | · | -73*
Cc1ccc2cccc(OCCCOc3ccccc3F)c2n1 | · | · | 33% | 10µM* | 8
CCCN1C(=O)C2=NC(C3CCCC3)=NC2N(CCC)C1=O (stereo not drawn) | · | 14% | · | · | ·
CCCCC(=O)N(Cc1ccc(-c2ccccc2-c2nn[nH]n2)cc1)[C@@H](C(=O)O)C(C)C | · | · | 3% | · | ·
CCN(CC)c1ccc(/C=C2\NC(=O)NC2=O)cc1 | -4% | -13% | 2% | -12% | 6
CC(C)c1ccc(S(=O)(=O)c2nnn3c2nc(N2CCCC2)c2sccc23)cc1 | 1%[46.1 µM] | · | -10% | · | 14
Cc1ccc(S(=O)(=O)N2CCCc3cc(NS(=O)(=O)c4ccc(C)c(C)c4)ccc32)cc1 | -3%[46.1 µM] | · | 0% | · | -24
CC(C)c1c(C(=O)N(C)CC2CCCN(C)C2)cnn1-c1nccc(-c2cccs2)n1 (stereo not drawn) | · | · | 9% | · | ·
Cc1ccc(-c2c[n+](CC(=O)OCc3ccccc3)c3n2CCC3)cc1 | 3% | ? | -21% | 1% | -27
Cc1cc(C(=O)COc2cccc(-n3cnnn3)c2)c(C)n1-c1ccccc1 | ? | -8% | ? | 1µM* | -7
N#C/C(=C\c1ccncc1)C(=O)Nc1ccc(C(=O)O)cc1 | · | · | -15% | 13% | -99*
CCN(CC)C(=O)c1ccc2nc3ccccc3nc2c1 | 21% | 25% | 45% | -5% | -95*
O=C(CN1CCC2(CC1)OCCO2)c1ccc2cc[nH]c2c1 | 26%[14.3 µM] | ? | 44% | 15% | -66*
COc1ccc(N(C(=O)c2cc3ccccc3oc2=O)C2C=CS(=O)(=O)C2)c(OC)c1 (stereo not drawn) | -14% | ? | -7% | 20% | -61*
O=C1c2[nH]nc(-c3ccccc3O)c2C(c2cccc(O)c2)N1Cc1ccco1 (stereo not drawn) | 0.5µM* | 0% | -13% | ? | 21
CC(C)[n+]1ccn(C2=C([O-])c3ccccc3C(=O)/C2=N\S(=O)(=O)c2ccccc2)c1 | 2% | ? | ? | ? | -87*
O=C(CSc1ncc2c(n1)-c1ccccc1N(Cc1ccc(F)cc1)S2(=O)=O)NCc1ccccc1 | 2%[46.1 µM] | · | -12% | · | 8
SMILES | Lassa entry inh | MARV entry inh | FMDV antiviral | HCV inh | HCMV antiviral
C=C1C(=O)O[C@H]2[C@H]1[C@H](OC(=O)CC(=O)O[C@@H]1C[C@@H](C)[C@@H]3C=CC(=O)[C@@]3(C)[C@H]3OC(=O)C(=C)[C@H]13)C[C@@H](C)[C@H]1C=CC(=O)[C@]12C | · | · | -19% | ? | -38
CC(C)c1ccc(NC(=O)CCNC(=O)N2CC(=O)Nc3ccccc32)cc1 | · | · | -8% | 8% | 67
CCc1nccc2c1nc(-c1nonc1N)n2CC | 25µM* | · | · | · | ·
c1cc2c(cc1-c1[nH]ncc1CN1CC3C[C@@H]4CC1C[C@H](C3)C4)OCO2 | 11%[46.1 µM] | -18% | 4% | 8% | -69*
CC(NC(=O)c1cccc(C(F)(F)F)c1)C(c1ccccc1)N1CCOCC1 (stereo not drawn) | -7% | -17%[46.1 µM] | -23% | 8% | -62*
CCOc1ccc(Nc2cc3n(c(=O)n2)CCc2cc(OC)c(OC)cc2-3)cc1 | 11µM* | -25% | -8% | -10% | 8
CCN(CC)S(=O)(=O)c1ccc(C(=O)Nc2nnc(COC)o2)cc1 | · | · | -17% | 18% | -64*
COc1ccc(N2Cc3cccc(C(=O)Nc4ccc(F)cc4)c3C2=O)cc1 | 0%[46.1 µM] | ? | -22% | · | ?
O=C1Nc2ccc(I)cc2/C1=C/c1cc(Br)c(O)c(Br)c1 | 0% | ? | -19% | · | ·
CSc1ccc(CN2CCC(CO)(Cc3ccc(Cl)cc3)CC2)cc1 | 13µM* | ? | ? | ? | -39
CNc1ncncc1-c1ccc(C(=O)N(C)C)cc1 | · | · | -14% | · | ·
Cc1ccc(NC(=O)C(c2ccccc2)N(C)C)cc1Cl (stereo not drawn) | ? | 11µM* | 74% | 2% | ·
COC1=CC(=O)C(OC)=C(OC)C1=O | 16µM* | ? | ? | ? | ?
CCc1c(C2CC2)ncn1Cc1cccc(-c2ccccc2)c1 | · | · | ? | · | -99*
O=C(c1ccc(S(=O)(=O)NCC2CCCO2)cc1)N1CCN(c2ccccc2F)CC1 (stereo not drawn) | · | · | -5% | -5% | -23
CC(CC(=O)Nc1cccc(S(=O)(=O)N2CCCCC2)c1)c1ccccc1 (stereo not drawn) | · | · | -11% | ? | 24
COC(=O)c1[nH]c2cc(C)ccc2c1NC(=O)CN1CCOCC1 | 25%[46.1 µM] | ? | 9% | 13% | -30
COC(=O)CC=C[C@@H](C)[C@@H](C=NOC[C@@H](C)[C@H](OCc1ccccc1)C(C)C)NS(=O)(=O)c1ccc(C)cc1 | -4%[14.3 µM] | -14%[14.2 µM] | · | · | ·
c1ccc2sc(Sc3ncnc4sccc34)nc2c1 | 1% | ? | 1% | 12% | 155
COc1ccc(C2(C(=O)NCC3Cc4cccc(-c5cccnc5)c4O3)CCCC2)cc1 (stereo not drawn) | · | · | -14% | · | ·
CCOC(=O)c1c(NC(=O)CSc2nc3cc(Cl)ccc3c(=O)n2Cc2ccco2)sc(C(=O)N(C)C)c1C | ? | ? | -12% | ? | -68*
CCN(CC)CCn1c(=O)n(-c2ccc(Cl)cc2)c(=O)c2c3c(sc21)CN(C)CC3 | · | · | 2% | 4µM* | -15
COc1ccc(Nc2nc3ccccc3n3cnnc23)cc1 | 16%[14.3 µM] | -1% | -22% | 20µM* | 36
Cc1cc(O)c(CN2CCN(S(=O)(=O)c3cccs3)CC2)cc1C(C)C | · | · | ? | ? | -14
COC(=O)c1ccc(CN(c2ccc(C(=O)O)c(O)c2)S(=O)(=O)c2ccc(Cl)c([N+](=O)[O-])c2)cc1 | -20% | ? | -10% | ? | 7
CCCN(C(=O)c1cc(-c2ccco2)nc2ccccc12)c1c(N)n(Cc2ccccc2)c(=O)[nH]c1=O | 10% | -21% | 0% | -5% | -17
CSc1ccccc1C(=O)Nc1ccc2c(c1)OCCO2 | 8% | 13% | 12% | 10% | 46
